# DT40 TDP1 CPT: DT40-hTDP1 cell growth loss with CPT; chicken DT40 Tdp1-/-;hTDP1 cells + 20 nM CPT, ATP luminescence, 48 h; Potency, µM (highest dose often 46.2 µM), without a hit: at the top dose activity change, negative = growth inhibition, most hits filed as inhibitors; 420,000 tested, 12% active; AID 686979; further: on the % scale 0 is the no-effect control and ±100 the full control effect; nearly all actives have a fitted effect of over 55% in size
#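 Cell growth measured by CellTiter-Glo luminescence after a minimum 48 h, 37 C compound exposure with 20 nM CPT in Tdp1-knockout DT40 cells stably expressing hTDP1, seeded 400/well; qHTS titration format.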
# S2 tox: reduces viability in counter-screen for ATXN expression inhibitors. Potency, µM (highest dose often 56.7 µM), hits mostly cytotoxic. 400,000 tested, 0.49% active. S2 cells (HEK-293 line with an ATXN2-luciferase reporter) viability, CellTiter-Fluor protease fluorescence, 24 h; further: nearly all actives have a fitted effect of over 40% in size
# DT40 TDP1 no CPT: qHTS for Inhibitors of human tyrosyl-DNA phosphodiesterase 1 (TDP1): qHTS in cells in absence of CPT; DT40 Tdp1-/- hTDP1 cells, no CPT, ATP luminescence, 48 h; Potency, µM (titrated, usually from 46.2 µM), without a hit: at the highest dose activity change, negative = growth inhibition, hits mostly inhibitors; 420,000 tested, 15% active; AID 686978, 2013; further: on the % scale 0 is the no-effect control and ±100 the full control effect; nearly all actives have a fitted effect of over 55% in size
#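 Chicken DT40 Tdp1-/- cells complemented with human TDP1, screened without camptothecin (DMSO vehicle only), 400 cells/well. Compounds pin-transferred, cells incubated at 37 °C for at least 48 hr. Growth read as ATP-dependent luminescence (CellTiter-Glo, 30 min at RT).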
# TGFb inhibitor: TGF-b pathway inhibition; HepG2 CAGA-GFP TGF-b/SMAD3 reporter, GFP fluorescence, 18 h; TGF-beta stimulated, 500 pg/mL final; Potency, µM (titrated, usually from 46.1 µM), inactives show top-dose activity, negative = inhibition, usual class: inhibitors; 410,000 tested, 1.2% active; AID 588855; further: on the % scale 0 is the no-effect control and ±100 the full control effect; nearly all actives have a fitted effect of over 65% in size
#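 HEPG2 CAGA-GFP, 1000 cells/well; 2 h settle, 37 C; cpd via pin tool; TGF-b 500 pg/mL final; 18 h, 37 C; GFP imaging ex488/em500-530; %Activity normalised to -TGF-b and +DMSO controls; CRC fit, curve class.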
# ATXN2 expr inh: ATXN2 expression inhibition; HEK-293 ATXN2-luciferase reporter, luminescence, 24 h; Potency, µM (series often up to 57 µM), inactives show at the top dose activity change, negative = inhibition, most hits filed as inhibitors; 360,000 tested, 0.72% active; AID 1745845; further: on the % scale 0 is the no-effect control and ±100 the full control effect; nearly all actives have a fitted effect of over 55% in size
#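 qHTS (up to 57 uM final) was run with 24 h compound exposure of reporter cells at 37 °C. Each well was multiplexed: SteadyGlo luminescence measured ATXN2-luciferase expression after a fluorogenic Gly-Phe-AFC viability readout (25 uM final).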
# HepG2 tox: HepG2 cytotoxicity, counter-screen for TGF-b inhibitors; AID 588856; Potency, µM (doses to about 46.1 µM), for the others: top-dose activity change, negative = cytotoxicity, usual class: cytotoxic; 410,000 tested, 0.76% active; HepG2 CAGA-GFP viability, ATP luminescence, 18 h
#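 CellTiter-Glo luminescence gave cytotoxicity after 18 hours at 37 degrees C. The cells were HepG2 CAGA-GFP in 1% FBS DMEM, stimulated with 500 pg/mL TGF-beta after compound addition. %Activity was normalised to no-cell wells (complete cell-killing) and DMSO (no toxicity), and curves were fitted and classified.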
# * hit, by the source's call; i = inactive; ? = inconclusive; . = no result given; [ ] = another dose, or the depositor's remark. Most compounds without a hit are left out; they make up all but 17% or so of the library. The call rests on the fitted dose curve; in most records, active means well fitted curve in the direction sought with a large enough effect; inconclusive means small, poorly fitted or top-dose-only effect, or another doubt; inactive means no such curve, though single readings can be large; an effect the other way counts as inactive or inconclusive. Potency means the concentration at half of the fitted maximal effect.
SMILES,DT40 TDP1 CPT,S2 tox,DT40 TDP1 no CPT,TGFb inhibitor,ATXN2 expr inh,HepG2 tox
Nc1ccn([C@@H]2O[C@H](COS(=O)(=O)O)[C@@H](O)[C@H]2O)c(=O)n1,9.2µM*,i,1.8µM*,24%,4%,4%
C#CCOCCOCCOCCNc1nc(N2CCN(C(=O)CCCCCCCCCCNC(=O)Cn3cc(CCCCCN)nn3)CC2)nc(N2CCN(C(=O)CCCCCCCCCCNC(=O)[C@H](CO)n3cc(CCCCCN)nn3)CC2)n1,?,i,?,?,-13%,-50%
Clc1ccc(OCc2nc3ccccc3n2Cc2ccccc2)c(Cl)c1,?,?,?,?,5%,-45%
COC(=O)C1=CN(c2ccc(F)cc2)C(N)=C(C#N)C1c1cccc(F)c1 (centres undefined),7.3µM*,.,12µM*,.,.,.
Cc1ccc(C(=O)CC(=O)COc2ccc(Cl)cc2C)cc1,4.1µM*,i,5.8µM*,?,33%,-30%
O=c1c2ccc(F)cc2sn1-c1ccccc1,2.6µM*,20µM*,2.9µM*,11µM*,?,-110%
CN(C)S(=O)(=O)c1ccc(C(=O)Nc2ccc(F)cc2F)cc1,12%,i,-17%,-3%,1%,-6%
Cc1coc2cc3oc(=O)c(CC(=O)N4CCCCC4)c(C)c3cc12,-13%,.,-21%,-11%,.,0%
Cc1nc(N)c(CC(Br)CBr)c(Cl)n1 (centres undefined),8.2µM*,i,7.3µM*,10%,.,2%
COc1ccc(N2CCN(C(=O)CSc3nc(-c4ccccc4)no3)CC2)cc1,-3%,i,-16%,-23%,17%,1%
CC(=O)Nc1ccc(NC(=O)C(=O)NCC(c2ccco2)N2CCc3ccccc3C2)cc1 (centres undefined),16µM*,i,21µM*,?,-39%,-49%
CCc1ccc(/C=C2/Sc3ccccc3N(CC(=O)NCCCN3CCOCC3)C2=O)cc1,?,?,21µM*,?,.,18µM*
COc1ccc(N(C)S(=O)(=O)c2cccc(C(=O)Nc3nc4ccccc4[nH]3)c2)cc1,23µM*,?,?,-18%,-29%,10%
CCCCCCCCC#CCC#CCC#CCCCC(=O)O,5%[4.12 µM],.,-8%[4.12 µM],.,.,.
CCCCNCCS(=O)(=O)NCc1ccc(OC)cc1,-2%,i,-9%,-5%,1%,-20%
COCCNC(=S)N1CCC(C(=O)c2ccc(F)cc2)CC1,-5%,i,?,-3%,.,-2%
CCc1ccccc1Oc1nc(NCCOC)nc2cc(-c3ccccc3)sc12,?,i,?,-7%,5%,-5%
c1cc2c(cc1C1CCCCC1)c1c3n2CCN[C@H]3CCC1,11µM*,.,11µM*,.,.,.
CC(NC(=O)/C(C#N)=C/c1ccc(Cl)c([N+](=O)[O-])c1)c1ccccc1 (centres undefined),3.7µM*,22µM*,3.7µM*,?,.,-112%
COC(=O)C1=CN(C(C)C)C=C(C(=O)OC)C1c1cccc(OC)c1,2%,.,-1%,5%,6%,-23%
CN(C)c1ncnc2c1ncn2[C@H]1CN(Cc2cccnc2)C[C@@H](CO)O1,-10%,i,1%,2%,-2%,8%
COc1cccc2[nH]c3c(=O)n(CCCN4CCOCC4)cnc3c12,-2%,i,-3%,9%,.,-41%
O=C(Nc1cccc2c1CCCC2)c1cc(C2CCCCN2C(=O)OCCF)on1 (centres undefined),9.2µM*,i,9.2µM*,20%,-8%,-2%
COc1cc(C(=O)NC2CCCc3ccccc32)cc(OC)c1C (centres undefined),?,i,?,-10%,-9%,9%
CC(/C=N/NC(=O)c1cc(-c2ccc(C)o2)[nH]n1)=C\c1ccccc1,15µM*,i,16µM*,-25%,.,-37%
SMILES,DT40 TDP1 CPT,S2 tox,DT40 TDP1 no CPT,TGFb inhibitor,ATXN2 expr inh,HepG2 tox
Cc1cc(NC(=O)c2sccc2C)n(-c2nc3ccccc3[nH]2)n1,?,?,16µM*,?,?,-15%
CN(CC(=O)Nc1ccccc1C(F)(F)F)C(=O)COc1ncnc2ccccc12,2%,i,10%,0%,-2%,0%
COCCNC(=O)C(=O)NCC1OCCCN1S(=O)(=O)c1cccs1 (centres undefined),2%,i,-1%,0%,6%,-3%
O=C(c1cc(C2CC2)nn1-c1ccccc1)N1CCN(S(=O)(=O)c2c(F)cccc2F)CC1,?,i,-15%,1%,-6%,4%
O=C(Cn1cnc([N+](=O)[O-])c1)Nc1ccc(Cl)cc1Cl,3%,i,0%,6%,.,-4%
CS(=O)(=O)N1CCC(C(=O)Nc2ccc(Cl)c(Cl)c2)CC1,?,i,?,-11%,12%[11.3 µM],0%
O=C(Nc1ccc(Cl)cc1)C1=Cc2cc(Cl)ccc2OC1,18µM*,i,26µM*,?,-18%,-25%
O=C1CSC(=S)N1Cc1cccs1,?,i,18µM*,?,-13%,-25%
O=C(O)C1=C[C@H](c2ccc(F)cc2)C[C@H](OCCCCO)O1,-7%,i,0%,-3%,-9%,2%
CSCCC(C(=O)Nc1c(C)cccc1C)n1c(COc2ccc(C)cc2)nc2ccccc21 (centres undefined),12µM*,.,9.2µM*,.,.,.
Cc1oc(-c2ccc(Cl)cc2)nc1CN1CCCC(C(=O)NCc2ccc(Cl)cc2)C1 (centres undefined),?,i,?,0%,1%,-7%
COc1cc(C=Cc2nnc3c4ccccc4cnn23)cc(OC)c1OC,3.3µM*,i,0.82µM*,1%,.,-19%
CC(=O)Nc1ccc(N2C(C(C)=O)=NN(c3ccc(Cl)cc3)C2c2sccc2C)cc1 (centres undefined),23µM*,i,23µM*,?,0%,-30%
O=c1[nH]c2cc3c(cc2cc1CN(Cc1ccccc1)Cc1nnnn1Cc1ccco1)OCCO3,?,i,?,-28%,-11%,-37%
COC(=O)c1ccc(-n2c(/C=C/c3cc(OC)c(OC)c(OC)c3)nc3cc(Cl)ccc3c2=O)cc1,18µM*,.,15µM*,12%,.,-1%
O=C(NCc1ccncc1)c1cnn(-c2nccc(-c3cccs3)n2)c1C1CC1,-7%[9.04 µM],i,-11%,.,.,.
